Hits are enriched below; roughly 12% of the tested compounds scored in any of these assays.
HCV inh: blocks hepatitis C virus; Huh7.5.1 HCVcc-Cre infection, luciferase reporter, 44 h; Potency, µM (highest dose often 41.8 µM), inactives show at the highest dose activity change, negative = inhibition, hits mostly inhibitors; 3.4% of 340,000 active; AID 651820; note: % is set by controls: 0 for no effect and ±100 for the full control effect
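Whole-lifecycle infectious HCVcc-Cre system; cells 1,000/well, compound then virus (~0.5 moi) added 4 h after plating, 44 h culture. Luciferase read 15 sec following 15 min substrate incubation, room temp.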
Pf growth 48h: P. falciparum growth inhibition at 48 hours (one generation) | P. falciparum luciferase growth in erythrocytes, 48 h | Potency, µM (top dose mostly 28.7 µM), without a hit: top-dose activity change, negative = inhibition, most hits filed as inhibitors | 5.9% of 310,000 active; note: % is set by controls: 0 for no effect and ±100 for the full control effect
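Compounds are pin-transferred into medium, infected erythrocytes (2% hematocrit, 0.1% parasitemia final) are added, and plates sit one parasite generation at 37 C in 5% CO2. Detection reagent is then added and luminescence measured.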
SARS PLP yeast: SARS-CoV PLP inhibition in yeast; S. cerevisiae expressing SARS-CoV PLpro, growth rescue; Potency, µM (titrated, usually from 32.9 µM), for the others: at the highest dose activity, positive = growth rescue, most hits filed as activators; 0.19% of 330,000 active; AID 485353; calls by dose curve; note: 0% is about no effect; nearly all actives have a fitted effect of over 55% in size
Pf growth 96h: P. falciparum growth inhibition at 96 hours. AID 504834. 6.9% of 320,000 active. Potency, µM (titrated, usually from 28.7 µM), for inactives: at the top dose activity change, negative = inhibition, most hits filed as inhibitors. P. falciparum luciferase reporter growth, 96 h; note: % is set by controls: 0 for no effect and ±100 for the full control effect
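Luminescence readout: decreased luciferase signal marks inhibited growth of reporter-expressing P. falciparum in infected red cells (2% hematocrit, 0.05% parasitemia final), exposed to compound two generations (96 h, 37 C, 5% CO2).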
AMA1 RON2 block: disrupts binding of P. falciparum AMA1 to RON2; Potency, µM (titrated, usually from 58.2 µM), without a hit: at the highest dose activity change, negative = inhibition, usual class: inhibitors; AlphaScreen AMA1-biotinylated RON2 peptide binding; AID 720542; 0.2% of 360,000 active;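 note: 0% = vehicle wells and -100% = peptide control; nearly all actives have a fitted effect of over 45% in size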
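AMA1 (3D7) with his tag at 25 nM final met compounds first, then biotinylated RON2 peptide at 25 nM; detection used donor plus acceptor beads, 10 µg/mL apiece, read by AlphaScreen after 30 min at room temperature.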
NS1 function inh: inhibitors of influenza NS1 protein function. Potency, µM (doses to about 46.1 µM), without a hit: top-dose activity, positive = more growth. 0.4% of 270,000 active; calls by dose curve; note: actives are rising curves; nearly all actives have a fitted effect of over 50% in size
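Growth recovery, yeast-based: influenza A NS1 expressed in S. cerevisiae causes slow growth, and suppressors are detected by OD600. The parent strain without NS1 is used as positive control.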
An asterisk follows results filed as active; u = inconclusive; x = no result given; [ ] = another dose, or the depositor's remark. Unless noted, calls come from the whole dose curve; as a rule, active = well fitted curve in the direction sought with a large enough effect; inconclusive = small, poorly fitted or top-dose-only effect, or another doubt; inactive = no such curve, though single readings can be large; an effect the other way counts as inactive or inconclusive. Potency is the fitted concentration of half-maximal effect.

SMILES	HCV inh	Pf growth 48h	SARS PLP yeast	Pf growth 96h	AMA1 RON2 block	NS1 function inh
C[C@]12C=CC(=O)N[C@@H]1CC[C@@H]1C2CC[C@]2(C)C(C(=O)Nc3cc(C(F)(F)F)ccc3C(F)(F)F)CC[C@@H]12 (some centres not stated)	x	4.8µM*	x	3.4µM*	x	x
COc1cc(/C=C(\CC(=O)O)c2nc3ccccc3s2)cc(OC)c1O	-7%	0%	1%	53%	-12%	x
Cc1ccc(C2=NS(=O)(=O)N(C)C(C(=O)Nc3cc(C)n(CC(=O)N4CCC(C)CC4)n3)=C2)cc1	u	-20%	5%	5%	84%	15%
CC(=O)c1c(C)n(CC(=O)NCc2ccc3c(c2)OCO3)c2ccccc12	10µM*	1%	4%	-3%	-3%	3%
CCOC(=O)C1=C(COC(=O)/C=C/c2cc(OC)c(OC)c(OC)c2)NC(=O)NC1C (configuration not stated)	x	1%	-3%	u	4%	9%
CCOc1cc(C2NC(=O)NC(c3ccccc3)=C2C(=O)c2ccccc2)c(Br)cc1OCC(=O)O (configuration not stated)	-3%	-17%	1%	u	1%	20%
CCOCCCN(C(=O)c1snc(C(N)=O)c1N)C(C(=O)NC1CCCC1)c1ccc(O)cc1 (configuration not stated)	-4%	-3%	0%	u	9%	1%
COc1ccc(CCNC(=O)c2ccc(CS(=O)(=O)c3ccc(C)cc3)o2)cc1OC	14µM*	x	2%	u	-16%	-4%
CCC(C)[C@H]1CN=C(N)N1CCc1cc(C(F)(F)F)cc(C(F)(F)F)c1 (some centres not stated)	2%	4.7µM*	0%	2.1µM*	-1%	-3%
Clc1cccc(CN2CCN(c3ncccn3)CC2)c1Cl	-13%	19%	-4%	13µM*	-22%	-18%
c1cncc(-c2nc(-c3ccc4c(c3)OCO4)cs2)c1	u	-30%	-8%	x	-2%	-9%
CCCCN(C)S(=O)(=O)c1ccc(C(=O)Nc2nnc(CSC)o2)cc1	u	u	-17%	13µM*	101%	-65%
Cc1ccc(S(=O)(=O)N(CC(=O)Nc2cccc(N(C)S(C)(=O)=O)c2)c2ccc(Cl)c(Cl)c2)cc1	u	13µM*	-2%	u	-6%	u
Cc1nnnn1CC(=O)Nc1cccc([N+](=O)[O-])c1	-9%	-1%[5.75 µM]	0%	u	2%	x
CN(NS(=O)(=O)c1ccccc1)C(=O)c1ccccc1	17%	x	x	x	-3%	x
CCOC(=O)c1sc(=S)n(-c2ccc(Cl)cc2)c1SC	1%	u	5%	0.93µM*	-17%	0%
COc1ccccc1N1CCN(/N=C/c2cc([N+](=O)[O-])ccc2Cl)CC1	-3%	-8%	3%	-10%	u	x
O=C(Cc1cccc(NC(=O)C2CCN(C(=O)CCc3ccccc3)CC2)c1)Nc1cccc(C(=O)N2CCCCC2)c1	-67%	x	x	x	5%	x
C=Cc1ccc(C(=O)NC2CCCN(Cc3ccccc3F)C2)cc1 (configuration not stated)	-1%	0%	1%	u	1%	11%
Cn1c(/C=C/c2ccc(Br)cc2)c([N+](=O)[O-])c(=O)n(C)c1=O	u	9.3µM*	-5%	33%	-9%	-6%
FC(F)Sc1ccc(-n2cc(-c3ccc(Cl)cc3)[n+]3c2CCC3)cc1	8%	0.74µM*	-1%	u	-4%	0%
Cc1cccn2c(=O)c(/C=C(\C#N)S(=O)(=O)c3ccccc3)c(N3CCN(Cc4ccccc4)CC3)nc12	8%	u	3%	15µM*	0%	14%
Cc1c(C)n(CCc2ccccc2)c2ncnc(NN)c12	-18%	-3%	-2%	-48%	35%	0%
Cc1nc(N2CCN(c3ccccn3)CC2)c2c(C)c(C(=O)Nc3ccc(F)cc3F)sc2n1	6%	8.3µM*	-3%	-15%	-2%	x
O=C(CCc1ccccc1)Nc1cc(Cl)ccc1O	u	10µM*	-17%	u	-4%	-153%
SMILES	HCV inh	Pf growth 48h	SARS PLP yeast	Pf growth 96h	AMA1 RON2 block	NS1 function inh
Cc1cc2oc(=O)cc(Cn3ncc(Cl)c(Cl)c3=O)c2cc1Cl	11µM*	u	2%	u	-8%	-2%
NNc1nc(Nc2ccc([N+](=O)[O-])cc2)nc(N2CCCCCC2)n1	-14%	4.1µM*	-2%	69%	112%	-8%
CN(CC(=O)Nc1sccc1C(N)=O)S(=O)(=O)c1ccc(Cl)cc1	u	x	6%	x	-11%	x
Cc1cccc(NC(=O)COc2coc(CN3CCN(c4ccccc4)CC3)cc2=O)c1C	u	9.3µM*	5%	u	-10%	x
COc1ccc(NC(=S)N2CCC(NC(=O)C3CCCCC3)CC2)cc1	19%	-1%	-2%	-3%	-4%	10%
O=C(Nc1cccnc1Cl)c1cc2ccccc2o1	11%	x	0%	314%	0%	-6%
Clc1ccccc1CN1CCN(c2ncccn2)CC1	-9%	-4%	-1%	u	u	-6%
OC(CNCc1cccs1)c1ccccc1 (configuration not stated)	7%	13µM*	1%	u	11%	5%
CN(C(=O)CN1C(=O)S/C(=C\c2ccccc2)C1=O)C1CCS(=O)(=O)C1 (configuration not stated)	11%	-7%	2%	13µM*	-4%	1%
COC(=O)c1ccc(C)cc1C1CN=NC12Cc1cc(C)ccc1C2=O (configuration not stated)	u	x	x	x	-18%	x
CC(=O)c1ccc(C(=O)N2CCC(CO)(Cc3cccc(C(F)(F)F)c3)CC2)cc1	u	u	-1%	u	-27%	4%
CC(C)NS(=O)(=O)c1ccc(CCC(=O)Nc2ccc3c(c2)OCCO3)cc1	17%	4.7µM*	22%	u	u	-1%
CC(C)CCC1(CCO)C(=O)N=C(N)NC1=O (configuration not stated)	24%	x	x	x	22%	x
Oc1c(CN2CCN(c3ccccn3)CC2)cc(Cl)c2cccnc12	5µM*	2.3µM*	-35%	x	u	-30%
Cc1c(NS(C)(=O)=O)cccc1-c1nc2cccnc2s1	-20%	49%	0%	42%	3%	-4%
COc1ccccc1C(=O)OCc1c(-c2ccccc2)ncc2ccccc12	u	x	-7%	x	-1%	x
Cc1ccccc1C(=O)OCC(=O)N1CC(=O)Nc2ccccc21	x	x	x	x	3%	x
COc1cc(OC)c(CN2CCCCCCC2)cc1Br	6%	x	-2%	13µM*	-7%	4%
NS(=O)(=O)c1ccc(Sc2ccc3ccccc3c2)nc1	6%	-8%	-6%	-13%	-13%	-29%

Source: PubChem BioAssay
